Results filed as inconclusive are left out. More than one record can exist for a structure, and the calls need not agree. Active and inactive are the calls of the source. How the source made its calls, unless noted: active means hit-call score of the fitted dose curve at least 0.9, where 1 is the maximum; inactive means score below 0.9.
How the values were obtained:
[1] = ATG_FoxO_CIS: Attagene CIS-FACTORIAL HepG2 Assay for human Forkhead box O (FoxO) (AID 2282943); conditions: HepG2 Attagene cis-reporter, FoxO element, mRNA; actives raise or lower the signal
Method in brief: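 Endogenous transcription factor activity read from multiplexed cis-promoter reporter transcripts in transiently transfected HepG2, 24 h after dosing. Reporter RNA measured via RT-PCR plus capillary electrophoresis of FAM-labeled products; gain or loss relative to DMSO.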

[2] = ATG_GATA_CIS: Attagene CIS-FACTORIAL HepG2 Assay for human GATA Binding Protein (AID 2282944); conditions: HepG2 GATA cis-element reporter, Attagene multiplex mRNA; actives raise or lower the signal
Method in brief: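 Endogenous transcription factor activity was captured through cis-promoter-driven reporters in transfected HepG2 cells. After 24 h exposure, reporter transcripts were quantified by RT-PCR with fluorescent capillary electrophoresis, and responses fitted both directions against DMSO.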

[3] = ATG_ISRE_CIS: Attagene CIS-FACTORIAL HepG2 Assay for human Interferon Regulatory Factor 1 (IRF1) binding to an Interferon-Stimulated Response Element (ISRE) (AID 2282948); conditions: HepG2 ISRE cis-reporter (Attagene), mRNA transcription readout; actives raise or lower the signal
Method in brief: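 Read-out: fluorescent RT-PCR products resolved by capillary electrophoresis, reporting endogenous transcription factor activity via ISRE-driven reporter mRNA in transfected HepG2 cells dosed for 24 h; gain or loss fitted relative to DMSO.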

[4] = ATG_M_06_CIS: Attagene CIS-FACTORIAL HepG2 Assay for M06 Transcription Factor (Internal Marker) (AID 2282950); conditions: HepG2 Attagene CIS-FACTORIAL M06 internal marker reporter; actives raise or lower the signal
Method in brief: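 Steps: transfect HepG2 with multiplexed cis-element reporter constructs; dose chemical 24 h; extract RNA with DNase treatment; reverse-transcribe, PCR-amplify, 6-FAM label, HpaI digest; separate fragments by capillary electrophoresis. Activity fitted both directions versus DMSO.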

[5] = ATG_MRE_CIS: Attagene CIS-FACTORIAL HepG2 Assay for human Metal Responsive Element (MRE) (AID 2282954); conditions: HepG2 MRE cis-reporter transcription, Attagene multiplex; actives raise or lower the signal
Method in brief: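 Multiplexed cis-reporter assay in human HepG2 liver cells, 24 h incubation with test chemical. Reporter transcripts measured by RT-PCR and capillary electrophoresis; values from bidirectional curve fitting versus DMSO.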

[6] = biological target: Paired box protein Pax-6 (Homo sapiens) (UniProt P26367); test: ATG_Pax6_CIS: Attagene CIS-FACTORIAL HepG2 Assay for human Paired Box 6 (PAX6) (AID 2282956); conditions: HepG2 CIS-FACTORIAL PAX6 reporter transcription, RNA readout; actives raise or lower the signal
Method in brief: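 Readout: reporter transcript fluorescence after RT-PCR and capillary electrophoresis. Cells: HepG2, transiently transfected with cis-regulated MRTUs. Exposure 24 h. Gain or loss of signal fitted bidirectionally relative to DMSO.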

[7] = biological target: Transcription factor Sp1 (Homo sapiens) (UniProt P08047); test: ATG_Sp1_CIS: Attagene CIS-FACTORIAL HepG2 Assay for human Specificity Protein 1 (Sp1) (AID 2282961); conditions: HepG2 Sp1 cis-reporter transcription, actives raise or lower the signal
Method in brief: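 Chemicals are dosed onto HepG2 cells transfected with multiple cis-promoter reporter constructs, and after 24 h reporter RNA is reverse-transcribed, PCR-amplified and resolved by capillary electrophoresis for fluorescence quantitation; activity is scored up or down against DMSO.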

[8] = ATG_SREBP_CIS: Attagene CIS-FACTORIAL HepG2 Assay for human Sterol Regulatory Element Binding (SREBP) (AID 2282962); conditions: HepG2 Attagene cis-factorial SREBP reporter, mRNA; actives raise or lower the signal
Method in brief: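 Readout: fluorescent reporter-transcript peaks resolved by capillary electrophoresis after RT-PCR. Cells were human HepG2 carrying transfected cis-promoter reporter constructs, dosed for 24 h. Gain or loss of signal was fitted against DMSO controls.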

[9] = biological target: Signal transducer and activator of transcription 3 (Homo sapiens) (UniProt P40763); test: ATG_STAT3_CIS: Attagene CIS-FACTORIAL HepG2 Assay for human Signal Transducer and Activator of Transcription 3 (STAT3) (AID 2282963); conditions: HepG2, Attagene cis-factorial STAT3 reporter transcription; actives raise or lower the signal
Method in brief: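 Cis-factorial format: endogenous transcription factors in HepG2 drive transfected reporter units. After 24 h treatment, reporter RNA was reverse-transcribed, amplified, FAM-labelled and HpaI-digested before CE analysis; activity scored in both directions against DMSO.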

[10] = ATG_TAL_CIS: Attagene CIS-FACTORIAL HepG2 Assay for human TAL Basal Promoter (AID 2282966); conditions: HepG2 Attagene cis-factorial TAL promoter reporter; actives raise or lower the signal;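 further: background control endpoint measuring basal TAL promoter reporter mRNA not a specific factor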
Method in brief: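 HepG2, transient MRTU transfection, 24 h compound exposure; RNA → oligo(dT) RT → PCR → 6-FAM primer extension → HpaI digest → CE fluorescence. Bidirectional curve fit vs DMSO. Background-control readout.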

[11] = biological target: X-box-binding protein 1 (Homo sapiens) (UniProt P17861); test: ATG_Xbp1_CIS: Attagene CIS-FACTORIAL HepG2 Assay for human X-box Binding Protein 1 (XBP1) (AID 2282972); conditions: HepG2 XBP1 cis-element reporter, Attagene multiplex; actives raise or lower the signal
Method in brief: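 Read-out: fluorescent reporter mRNA fragments resolved by capillary electrophoresis after RT-PCR. Human HepG2 liver cells carried transfected cis-promoter reporter units and were exposed to chemicals for 24 hours. Gain or loss of signal fitted relative to DMSO baseline.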

[12] = biological target: Transcriptional activator Myb (Homo sapiens) (UniProt P10242); test: ATG_Myb_CIS: Attagene CIS-FACTORIAL HepG2 Assay for human Myeloblastosis (Myb) Proto-Oncogene Transcription Factor (AID 2282986); conditions: HepG2 Attagene CIS-FACTORIAL Myb reporter transcription; actives raise or lower the signal
Method in brief: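 Using HepG2 liver cells bearing transiently transfected cis-promoter reporter constructs, the assay measures induction or loss of reporter mRNA after 24 hours of dosing. Detection used fluorescently labeled RT-PCR products separated by capillary electrophoresis.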

[13] = ATG_Oct_MLP_CIS: Attagene CIS-FACTORIAL HepG2 Assay for human Octamer-Binding Transcription Factor (Oct) (AID 2282993); conditions: HepG2 Attagene cis-factorial Oct reporter, mRNA; actives raise or lower the signal
Method in brief: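 Multiplexed cis-reporter assay in human liver HepG2 cells, 24 h incubation. Reporter RNA amplified and labelled, then resolved by capillary electrophoresis; DMSO serves as negative control and baseline.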

[14] = biological target: Cellular tumor antigen p53 (Homo sapiens) (UniProt P04637); test: ATG_p53_CIS: Attagene CIS-FACTORIAL HepG2 Assay for human p53 Transcription Factor (AID 2282994); conditions: HepG2 p53 cis-element reporter, Attagene mRNA; actives raise or lower the signal
Method in brief: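 Read-out: reporter mRNA by RT-PCR plus capillary electrophoresis with fluorescence detection. Human HepG2 liver cells carried transfected multi-reporter cis-element constructs, dosed 24 h. Gain or loss of signal fitted bidirectionally against DMSO control.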

[15] = biological target: bovine Estrogen Receptor (ER), ESR1 (gene 407238) (UniProt P49884); test: NVS_NR_bER: NovaScreen (NVS) Nuclear Receptor Binding Assay for bovine Estrogen Receptor (ER) (AID 2283345; active means hit-call score of the fitted dose curve at least 0.9, where 1 is the maximum;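 further: actives lower the bound radioligand count which means they displace the ER ligand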)
Method in brief: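 Scintillation counting of displaced radioligand gave the readout; bovine uterine membrane extract supplied the receptor. Measured 18 h post-dose, normalized to DMSO baseline. Single 25 uM duplicate screen preceded concentration-response follow-up.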

[16] = ATG_AP_1_CIS: Attagene CIS-FACTORIAL HepG2 Assay for human Activator Protein 1 (AP-1) (AID 2282931); conditions: HepG2 Attagene cis-factorial AP-1 reporter mRNA; actives raise or lower the signal
Method in brief: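 We transfected HepG2 cells transiently with a set of cis-regulated reporter transcription units, dosed them for 24 h, and quantified reporter mRNA via RT-PCR and capillary electrophoresis, scoring gain or loss of signal relative to DMSO.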

[17] = biological target: Nuclear respiratory factor 1 (Homo sapiens) (UniProt Q16656); test: ATG_NRF1_CIS: Attagene CIS-FACTORIAL HepG2 Assay for human Nuclear Respiratory Factor 1 (NRF1) Orphan Gene (AID 2282987); conditions: HepG2 NRF1 cis-element reporter, Attagene multiplex; actives raise or lower the signal
Method in brief: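 Reporter mRNA induction or loss in HepG2 cells after 24 h dosing; cis-regulated reporter constructs report endogenous transcription-factor activity. Quantified by RT-PCR/capillary electrophoresis fluorescence, DMSO-referenced.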

[18] = ATG_NFI_CIS: Attagene CIS-FACTORIAL HepG2 Assay for human Nuclear Factor I (NFI) (AID 2282989); conditions: HepG2 cis-regulatory reporter, NFI response element transcription; actives raise or lower the signal
Method in brief: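 HepG2, transient MRTU, 24 h exposure; RNA→cDNA→PCR→FAM label→HpaI→CE fluorescence. Bidirectional fit, DMSO = baseline.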

[19] = ATG_NRF2_ARE_CIS: Attagene CIS-FACTORIAL HepG2 Assay for human Nuclear Factor Erythroid 2 Related Factor 2 (NFR2) response to Antioxidant Response Elements (ARE) (AID 2282992); conditions: HepG2 Attagene ARE/NRF2 reporter, transcription factor activity; actives raise or lower the signal;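 on AC50: reporter mRNA level measured by RT-PCR and capillary electrophoresis fluorescence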
Method in brief: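 Readout: reporter mRNA quantified by RT-PCR plus FAM-labelled primer extension, HpaI digestion and capillary electrophoresis, 24 h after dosing transfected HepG2 cells. Gain or loss of signal is fitted bidirectionally against DMSO baseline.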

[20] = read-out: CD40, CD40 (gene 958); test: BSK_SAg_CD40: BioMAP Diversity Plus: SAg Assay for CD40 Biomarker Activity (AID 2283088); conditions: primary human HUVEC with PBMC; actives raise or lower the signal
Method in brief: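 HUVEC/PBMC co-culture, 24 h post-dose; CD40 by ELISA, fluorescence intensity; bidirectional fit vs DMSO negative control.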

Measured: AC50

Nuclear respiratory factor 1 (Homo sapiens), sequence (Q16656 whole entry, looked up): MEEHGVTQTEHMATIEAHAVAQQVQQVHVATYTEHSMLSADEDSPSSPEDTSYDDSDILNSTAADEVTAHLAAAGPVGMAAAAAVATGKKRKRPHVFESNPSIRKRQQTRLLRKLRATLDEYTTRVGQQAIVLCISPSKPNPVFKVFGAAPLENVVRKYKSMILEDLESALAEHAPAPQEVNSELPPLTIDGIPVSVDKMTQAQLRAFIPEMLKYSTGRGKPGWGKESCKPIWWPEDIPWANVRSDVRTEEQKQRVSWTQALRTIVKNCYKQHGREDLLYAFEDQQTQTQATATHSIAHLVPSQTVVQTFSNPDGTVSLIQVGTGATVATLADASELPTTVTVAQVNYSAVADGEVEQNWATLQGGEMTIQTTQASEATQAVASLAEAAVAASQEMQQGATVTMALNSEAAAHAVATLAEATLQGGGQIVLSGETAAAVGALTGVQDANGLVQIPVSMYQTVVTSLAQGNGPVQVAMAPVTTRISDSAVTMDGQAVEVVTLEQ
X-box-binding protein 1 (Homo sapiens), sequence (P17861 whole entry, looked up, the tested form may be a part): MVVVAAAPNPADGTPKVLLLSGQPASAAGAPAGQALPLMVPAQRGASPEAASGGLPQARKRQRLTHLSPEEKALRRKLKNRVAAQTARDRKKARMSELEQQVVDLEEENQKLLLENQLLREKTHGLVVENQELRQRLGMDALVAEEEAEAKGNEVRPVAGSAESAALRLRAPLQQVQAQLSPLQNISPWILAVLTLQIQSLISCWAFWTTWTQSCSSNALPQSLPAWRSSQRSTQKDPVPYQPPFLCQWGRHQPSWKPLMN
Cellular tumor antigen p53 (Homo sapiens), sequence (P04637 whole entry, looked up): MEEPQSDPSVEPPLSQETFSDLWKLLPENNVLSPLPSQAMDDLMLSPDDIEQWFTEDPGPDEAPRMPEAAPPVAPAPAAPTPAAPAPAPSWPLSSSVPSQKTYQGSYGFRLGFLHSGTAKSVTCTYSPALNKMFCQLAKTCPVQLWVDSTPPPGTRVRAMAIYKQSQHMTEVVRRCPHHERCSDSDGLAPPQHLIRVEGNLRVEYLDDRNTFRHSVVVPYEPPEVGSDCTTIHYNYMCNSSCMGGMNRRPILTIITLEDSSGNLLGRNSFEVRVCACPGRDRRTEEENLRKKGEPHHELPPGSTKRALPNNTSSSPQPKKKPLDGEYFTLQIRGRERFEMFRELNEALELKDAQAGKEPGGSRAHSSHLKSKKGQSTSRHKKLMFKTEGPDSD
Transcription factor Sp1 (Homo sapiens), sequence (P08047 whole entry, looked up): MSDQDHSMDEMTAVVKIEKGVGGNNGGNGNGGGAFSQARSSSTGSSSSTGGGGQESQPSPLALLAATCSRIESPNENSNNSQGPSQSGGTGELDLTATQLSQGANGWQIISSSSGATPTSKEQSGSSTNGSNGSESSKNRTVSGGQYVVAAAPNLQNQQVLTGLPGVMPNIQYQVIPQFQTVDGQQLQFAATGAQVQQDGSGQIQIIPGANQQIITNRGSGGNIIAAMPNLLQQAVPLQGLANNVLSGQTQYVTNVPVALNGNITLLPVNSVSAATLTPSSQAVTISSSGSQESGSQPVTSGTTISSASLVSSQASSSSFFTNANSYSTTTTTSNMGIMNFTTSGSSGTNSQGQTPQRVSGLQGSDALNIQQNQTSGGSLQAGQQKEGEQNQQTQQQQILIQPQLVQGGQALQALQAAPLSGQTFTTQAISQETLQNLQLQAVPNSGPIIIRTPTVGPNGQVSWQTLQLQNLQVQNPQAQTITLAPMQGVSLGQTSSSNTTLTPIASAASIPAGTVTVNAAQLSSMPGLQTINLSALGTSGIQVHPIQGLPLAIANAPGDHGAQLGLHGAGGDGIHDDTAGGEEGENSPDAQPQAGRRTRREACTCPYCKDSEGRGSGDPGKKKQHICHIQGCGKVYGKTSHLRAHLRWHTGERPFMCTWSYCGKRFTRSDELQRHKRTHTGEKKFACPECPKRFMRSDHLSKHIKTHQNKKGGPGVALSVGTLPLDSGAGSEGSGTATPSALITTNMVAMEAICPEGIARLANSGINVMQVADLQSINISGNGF
Paired box protein Pax-6 (Homo sapiens), sequence (P26367 whole entry, looked up): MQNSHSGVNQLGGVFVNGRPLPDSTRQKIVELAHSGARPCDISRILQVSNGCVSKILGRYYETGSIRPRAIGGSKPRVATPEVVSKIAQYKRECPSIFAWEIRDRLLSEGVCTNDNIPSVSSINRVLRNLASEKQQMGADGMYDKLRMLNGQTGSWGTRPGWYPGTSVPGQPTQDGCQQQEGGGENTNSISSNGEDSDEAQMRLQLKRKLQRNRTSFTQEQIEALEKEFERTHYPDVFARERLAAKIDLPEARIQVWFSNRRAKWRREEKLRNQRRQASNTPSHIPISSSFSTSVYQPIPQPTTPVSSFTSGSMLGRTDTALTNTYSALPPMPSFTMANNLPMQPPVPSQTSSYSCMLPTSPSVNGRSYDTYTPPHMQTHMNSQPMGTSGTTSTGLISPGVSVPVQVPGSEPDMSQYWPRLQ
Signal transducer and activator of transcription 3 (Homo sapiens), sequence (P40763 whole entry, looked up): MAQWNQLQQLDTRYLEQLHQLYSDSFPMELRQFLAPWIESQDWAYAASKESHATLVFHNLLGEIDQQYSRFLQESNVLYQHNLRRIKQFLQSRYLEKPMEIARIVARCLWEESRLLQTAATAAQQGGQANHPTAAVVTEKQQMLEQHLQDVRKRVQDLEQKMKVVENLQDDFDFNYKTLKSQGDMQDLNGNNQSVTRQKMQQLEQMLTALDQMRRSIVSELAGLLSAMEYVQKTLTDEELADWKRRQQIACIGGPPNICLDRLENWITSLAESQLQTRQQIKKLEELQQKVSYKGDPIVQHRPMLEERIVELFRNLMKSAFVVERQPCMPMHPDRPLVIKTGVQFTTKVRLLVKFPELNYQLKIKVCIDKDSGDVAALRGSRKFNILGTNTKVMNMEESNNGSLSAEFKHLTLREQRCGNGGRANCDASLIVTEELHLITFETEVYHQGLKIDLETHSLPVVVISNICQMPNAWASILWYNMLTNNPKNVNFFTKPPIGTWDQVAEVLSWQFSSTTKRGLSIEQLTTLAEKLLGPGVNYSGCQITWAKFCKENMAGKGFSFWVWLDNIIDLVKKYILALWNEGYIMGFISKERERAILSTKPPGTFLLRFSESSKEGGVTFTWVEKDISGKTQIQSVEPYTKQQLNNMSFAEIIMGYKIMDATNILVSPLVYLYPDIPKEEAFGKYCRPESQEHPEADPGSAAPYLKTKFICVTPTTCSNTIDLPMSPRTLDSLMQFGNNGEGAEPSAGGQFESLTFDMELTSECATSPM
Transcriptional activator Myb (Homo sapiens), sequence (P10242 whole entry, looked up): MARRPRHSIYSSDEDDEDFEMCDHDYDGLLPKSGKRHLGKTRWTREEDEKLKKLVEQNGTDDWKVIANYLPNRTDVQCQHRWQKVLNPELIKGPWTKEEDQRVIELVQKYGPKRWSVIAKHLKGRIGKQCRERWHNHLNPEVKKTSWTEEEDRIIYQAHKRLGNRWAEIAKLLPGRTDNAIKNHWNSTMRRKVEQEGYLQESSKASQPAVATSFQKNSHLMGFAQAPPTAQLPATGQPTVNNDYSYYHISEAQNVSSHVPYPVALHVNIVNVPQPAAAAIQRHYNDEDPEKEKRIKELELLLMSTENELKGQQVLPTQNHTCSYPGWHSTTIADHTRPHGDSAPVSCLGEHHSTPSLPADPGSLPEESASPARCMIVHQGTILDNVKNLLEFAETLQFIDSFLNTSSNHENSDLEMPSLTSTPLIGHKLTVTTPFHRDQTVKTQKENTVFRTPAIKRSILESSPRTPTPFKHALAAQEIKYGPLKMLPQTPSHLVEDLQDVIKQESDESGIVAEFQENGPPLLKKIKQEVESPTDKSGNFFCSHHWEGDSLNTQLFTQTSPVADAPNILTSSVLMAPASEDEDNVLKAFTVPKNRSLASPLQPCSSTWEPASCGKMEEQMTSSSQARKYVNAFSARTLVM
bovine Estrogen Receptor (ER), ESR1 (gene 407238), sequence (P49884 whole entry, looked up): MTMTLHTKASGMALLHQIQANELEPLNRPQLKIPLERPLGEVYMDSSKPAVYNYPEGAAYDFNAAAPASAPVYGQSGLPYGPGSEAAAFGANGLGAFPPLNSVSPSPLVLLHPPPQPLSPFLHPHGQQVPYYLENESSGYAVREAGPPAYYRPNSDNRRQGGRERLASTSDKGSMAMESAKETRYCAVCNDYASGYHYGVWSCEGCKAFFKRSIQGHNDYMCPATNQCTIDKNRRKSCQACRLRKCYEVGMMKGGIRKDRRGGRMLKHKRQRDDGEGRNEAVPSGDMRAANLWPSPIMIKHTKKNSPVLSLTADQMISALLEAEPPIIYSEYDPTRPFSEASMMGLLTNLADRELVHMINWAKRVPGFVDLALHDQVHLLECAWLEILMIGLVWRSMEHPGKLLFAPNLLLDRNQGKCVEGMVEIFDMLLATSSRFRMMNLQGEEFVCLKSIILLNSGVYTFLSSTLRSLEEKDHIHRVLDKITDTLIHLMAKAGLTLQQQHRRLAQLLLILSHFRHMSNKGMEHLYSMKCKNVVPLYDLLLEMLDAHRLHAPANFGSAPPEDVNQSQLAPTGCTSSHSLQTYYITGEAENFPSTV

COc1ccc2ccccc2c1
inactive: [1] | [2] | [3] | [4] | [5] | [6] | [7] | [8] | [9] | [10] | [11] | [12] | [13] | [14]

O=[N+]([O-])c1ccc(ON=Cc2cc(Br)c(O)c(Br)c2)c([N+](=O)[O-])c1
inactive: [15]

CC1=CCCC(C)(C)C12CCC(C)O2 (stereo unspecified)
inactive: [16] | [1] | [2] | [3] | [4] | [5] | [6] | [7] | [8] | [9] | [10] | [11] | [12] | [17] | [18] | [13] | [14]
active: [19] 17.5 µM

COc1ccc(C(=O)c2ccccc2O)c(O)c1
active: [20] 29.9 µM
inactive: [20]

CCC[Si](OC(C)=O)(OC(C)=O)OC(C)=O
inactive: [20]

CC(=O)O[C@]1(C(C)=O)CC[C@H]2[C@@H]3C=C(C)C4=CC(=O)CC[C@]4(C)[C@H]3CC[C@@]21C
inactive: [15]

CN(C)CCC(c1ccc(Cl)cc1)c1ccccn1 (stereo unspecified)
inactive: [16] | [1] | [2] | [4] | [5] | [6] | [7] | [8] | [9] | [10] | [11] | [12] | [17] | [18] | [19] | [13] | [14] | [20]
active: [3] 125 µM

Cc1c(C(N)=O)cc([N+](=O)[O-])cc1[N+](=O)[O-]
inactive: [20]
active: [20] 32.4 µM

CC1=C(CC=O)C(C)(C)CCC1
active: [19] 30.2 µM
inactive: [16] | [1] | [2] | [3] | [4] | [5] | [6] | [7] | [8] | [9] | [10] | [11] | [12] | [17] | [18] | [13] | [14]
